# CHRM1 PAM: positive allosteric modulators of human M1 muscarinic receptor. P11229. CHO-K1 hM1, Fluo-8 calcium fluorescence, ACh EC20; 0% = ACh EC20, 100% = maximal ACh. activation, % at 3 µM. 360,000 compounds, 0.088% hits. AID 588819; in the data active means activation above about 19%, passing the limit was not always enough
# M1 antag: human CHRM1 antagonism | P11229 | CHO-K1 hM1, Fluo-8 calcium fluorescence, ACh EC80 antagonist | inhibition, % at 3 µM | 360,000 compounds, 1.3% hits;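 active means percent inhibition above its own plate's cutoff, namely the mean of that plate's compound wells plus 3 SD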;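 further: peak over basal fluorescence ratio during 140 s after agonist addition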
# Myeloid diff 2: myeloid differentiation induction; 360,000 compounds, 1% hits; AID 624256; ER-HoxA9 myeloid progenitors, lysozyme-GFP differentiation, flow cytometry; calls only at 10 µM;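 active means normalized GFP-positive differentiation at or above the plate's own cutoff, the solvent-only control mean plus 3 SD; inconclusive means no clear call, values can overlap the other calls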;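 further: cells exposed to compound for four days before flow analysis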
# CHRM1 agonist: activates human CHRM1 receptor; P11229; CHO-K1 hM1, Fluo-8 calcium fluorescence, agonist mode; 0% DMSO, 100% acetylcholine EC100; activation, % at 3 µM; 360,000 compounds, 0.33% hits;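 active means activation above the run's mean compound activation plus 3 SD, cut at about 16% in these data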;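 further: peak over basal fluorescence ratio within a 140 s kinetic read after compound addition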
# ATG4B inh: blocks human ATG4B protease cleavage of LC3 substrate; ATG4B cleavage of LC3-PLA2, NBD-HPC fluorescence, 1 h; inhibition, % at 8.33 µM; 340,000 compounds, 0.51% hits; Q9Y4P1; in the data active means inhibition above about 40%
# Target sequence (Q9Y4P1 whole entry, looked up): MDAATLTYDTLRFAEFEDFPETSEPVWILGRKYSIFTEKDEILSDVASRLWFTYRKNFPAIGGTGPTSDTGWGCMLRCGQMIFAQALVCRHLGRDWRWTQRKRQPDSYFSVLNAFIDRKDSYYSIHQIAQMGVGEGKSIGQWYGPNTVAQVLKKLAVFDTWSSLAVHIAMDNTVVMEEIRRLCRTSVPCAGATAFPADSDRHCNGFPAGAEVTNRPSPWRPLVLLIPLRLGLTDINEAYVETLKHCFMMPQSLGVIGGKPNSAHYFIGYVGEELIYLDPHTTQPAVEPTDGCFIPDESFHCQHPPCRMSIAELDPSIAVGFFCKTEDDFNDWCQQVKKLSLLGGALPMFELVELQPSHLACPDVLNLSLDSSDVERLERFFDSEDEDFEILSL
# SKN-1 inh: inhibitors of C. elegans SKN-1 | C. elegans VP596 Pgst-4::GFP/RFP ratio, acrylamide-induced, 24 h | inhibition, % at 21.8 µM | 360,000 compounds, 0.49% hits | AID 624304;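 active means interference check ratio from 0.5 to 1.5 plus GFP to RFP signal ratio inhibition reaching or exceeding a fixed threshold, cut at about 30% in these data, passing the limit was not always enough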
# Hits are given with their value; . = inactive; ? = inconclusive; / = no result shown; + = active, no number. This is a sample that favours compounds with a hit; in the whole collection about 3.5% have one here.
SMILES,CHRM1 PAM,M1 antag,Myeloid diff 2,CHRM1 agonist,ATG4B inh,SKN-1 inh
CCOc1ccc(OCCCC(=O)N2CCN(S(=O)(=O)c3ccccc3C#N)CC2)cc1,.,.,.,.,.,.
COc1ccc(-n2nc3c(c2NC(=O)c2ccc(S(=O)(=O)N4CCOCC4)cc2)CS(=O)C3)cc1 (stereo not drawn),.,.,.,.,.,.
CCOc1ccc(OCC(O)CN2CCc3ccccc3C2)cc1 (stereo not drawn),.,.,.,.,.,.
O=C(CCN1C(=O)NC2(CCCC2)C1=O)Nc1ccc(-c2nc3ccccc3s2)cc1,.,.,+,.,.,.
O=C(COc1ccc(-n2cnnn2)cc1)Nc1cc(Cl)cc(Cl)c1,.,.,?,.,.,.
CC1(c2ccc(OC(F)F)cc2)NC(=O)N(CC(=O)Nc2ccc(F)cc2)C1=O (stereo not drawn),.,.,/,28.8,.,.
CC(OC(=O)c1ccc2ncsc2c1)C(=O)Nc1cccc(Cl)c1 (stereo not drawn),.,32,?,.,.,.
Cc1ccc(S(=O)(=O)N(C)C)cc1NC(=O)C(C)OC(=O)CC1CC2CCC1C2 (stereo not drawn),.,.,.,.,/,.
CCCC1C(C#N)=C(N)Oc2n[nH]c(C(C)(C)C)c21 (stereo not drawn),.,.,.,.,.,.
COc1ccc(S(=O)(=O)Nc2cc3c4c(oc3c3ccccc23)CC(C)(C)CC4=O)cc1,.,.,.,.,.,35
Cc1ccccc1Nc1nc(N)nc(COC(=O)c2ccccc2)n1,.,.,.,.,.,.
COc1cc(NS(=O)(=O)c2ccc(C)cc2)c2c(c1N)C(=O)c1ccccc1C2=O,.,.,+,.,/,36
Cc1ccc(C)c(NC(=O)c2sc(Cl)nc2-c2ccccc2)c1,.,.,.,.,.,48.4
C[C@]12c3[nH]c4cc(-c5ccco5)ccc4c3CCN1C(=O)[C@@H](CC(=O)NCc1cccc(C(F)(F)F)c1)C[C@@H]2C(=O)N1CCOCC1,.,.,.,.,/,.
O=C1CSC(=S)N1/N=C/c1cc(Br)c(O)c(Br)c1,.,90,.,251,61,.
COc1ccccc1C(=O)NCC(=O)N1CCN(C/C=C/c2ccccc2)CC1,.,.,.,21.8,.,.
O=C(OCC(=O)N1N=C(c2ccc(Cl)cc2)CC1c1ccco1)c1ccccc1O (stereo not drawn),.,.,.,.,.,38
CCN1CCN(C(=O)c2[nH]c3ccc(OC)cc3c2C)CC1,.,.,.,.,.,.
CN(C)CCOc1ccccc1C(C)(C)C,.,57,.,.,.,.
COc1ccc(C#Cc2c(-c3ccsc3)oc3ccc(N4CCOCC4)cc23)cc1,.,.,.,.,.,.
CC1(C)CC(NC(=S)NC(=O)c2cc(Br)ccc2Cl)CC(C)(C)N1,.,.,.,22,.,.
COc1ccc(-c2csc(N(CCCN(C)C)C(=O)c3ccccc3Cl)n2)cc1,.,53,.,.,.,.
Cc1ccc2nc(/C(C#N)=C/c3ccc(-c4cccc([N+](=O)[O-])c4)o3)[nH]c2c1,.,.,+,.,.,.
CCn1c(-c2ccc(-c3ccccc3)cc2)c[nH]c1=S,.,48.0,.,.,.,.
CC(=O)c1c(C)[nH]c(C(=O)COc2cc(C)ccc2C(C)C)c1C,.,36,.,.,.,.
SMILES,CHRM1 PAM,M1 antag,Myeloid diff 2,CHRM1 agonist,ATG4B inh,SKN-1 inh
COc1ccc(Cc2nnc(SCc3nc4ccccc4c(=O)[nH]3)n2C)cc1,.,.,.,.,.,.
Cc1ccc([N+](=O)[O-])c(OCCN2CCC(Cc3ccccc3)CC2)c1,.,84,.,.,.,.
CN1CCN(c2nc3c(c(=O)n(C)c(=O)n3C)n2Cc2cccc3ccccc23)CC1,.,.,.,.,.,.
O=C1c2ccccc2C(=O)c2c([N+](=O)[O-])ccc(O)c21,.,.,.,.,.,37.4
O=C(O)CCn1c(-c2ccccn2)nc2ccccc21,.,.,.,.,.,.
CCN1C(=O)C(C)C=C(C)C=C1C (stereo not drawn),.,.,.,.,/,.
CC(C)(C)c1ccc(NC(=O)Nc2ccc(F)cc2)cc1,.,49,?,.,.,.
CN(C)c1ccc(C=NNc2nc3c([nH]2)c(=O)n(C)c(=O)n3C)cc1,.,24.3,.,.,.,.
Cc1cc(C)c(CN2CCN(CCCn3cnc(C(=O)Nc4ccc(C)c(C)c4)n3)CC2)c(C)c1,.,.,.,.,.,.
Cc1nc2scc(C)n2c(=O)c1S(=O)(=O)Nc1ccc(N2CCOCC2)cc1,.,.,.,.,.,.
C[C@H]1CN([C@@H](C)CO)S(=O)(=O)c2ccc(C#Cc3ccccn3)cc2O[C@@H]1CN(C)C(=O)C1CC1,.,.,.,.,/,.
O=C(c1ccc(S(=O)(=O)NCc2ccco2)cc1)N1CCN(c2ccc(F)cc2)CC1,.,.,.,.,.,33
COc1ccc(NC(=O)Nc2cccc3c2O[C@H](CN(C)S(=O)(=O)c2ccc(OC)cc2)[C@@H](C)CN([C@H](C)CO)C3=O)cc1,.,.,.,.,/,.
COc1ccc(CCNC(=O)c2ccc3c(c2)N(Cc2ccccc2)CCS3)cc1OC,.,39,.,.,.,.
Cc1cc(OCc2cc(C(=O)N(C)CCCN3CCOCC3)no2)cc(C)c1Cl,.,.,.,.,.,.
COc1ccc(Br)cc1C(=O)CCC(=O)OCC(=O)Nc1cc(C(N)=O)cc(C(N)=O)c1,.,.,.,.,.,.
Cc1cc(C)nc(N/N=C/c2ccccc2Cl)n1,.,.,.,.,.,.
CC1(c2ccc(OC(F)F)cc2)NC(=O)N(CC(=O)Nc2ccc(S(N)(=O)=O)cc2)C1=O (stereo not drawn),.,.,.,.,.,.
COc1cc(OC)c2c(-c3cccc(-c4ccc(CO)cc4)c3)cc(=O)oc2c1,.,.,?,.,/,.
CC(C)CN1CCC(=O)N(CCSc2ccccc2)CC1,.,.,.,34.4,.,.
COc1ccc(C2=NN(C(=O)CSC3=NN4CCCC(=O)N=C4S3)C(c3cccc(OC)c3OC)C2)cc1 (stereo not drawn),.,.,.,.,.,.
CC(C)(C)OC(=O)N1CCC(C(=O)NCC2CCCO2)CC1 (stereo not drawn),.,.,.,.,.,.
CCN(CC)c1ccc(/C=N/N=C(c2ccccc2)c2ccccc2)c(O)c1,.,.,+,.,.,.
Cc1ccc(-n2nnnc2SCC(=O)N2CCc3ccccc3C2)cc1,.,.,.,.,.,.
CCCOc1cccc(C(=O)NC(=S)Nc2ccc(N3CCN(C)CC3)cc2)c1,.,58.5,.,.,.,.
CCOc1ccc(NC(=S)N2CCC(C(=O)c3ccc(OC)cc3)CC2)cc1,29,.,.,.,/,.
CS(=O)(=O)Nc1ccc2c(c1)[C@@H]1C[C@@H](CC(=O)NCc3cccnc3)O[C@H](CO)[C@@H]1O2,.,.,.,.,/,.
COc1ccc2c(c1)CC(C(=O)Nc1ccc(Cl)cc1)/C(=N/O)O2 (stereo not drawn),.,.,.,.,.,.
COc1cc(CC(=O)N2CCN(S(=O)(=O)c3ccc(C(C)C)cc3)CC2)cc(OC)c1OC,.,.,.,.,/,.
